This is an account of results in PubChem BioAssay AID893 (National Center for Advancing Translational Sciences (NCATS), 2007).

About 5,700 (7.6%) of roughly 75,000 compounds were called active. A call without a number means that no potency is given here. Another 7% or so got no clear call; they are omitted. The call rests on the fitted dose curve; in most records, active means well fitted inhibition curve with a large enough effect; inconclusive means small, poorly fitted or top-dose-only effect; inactive means no such curve, though single readings can be large or run the other way. The full list was thinned out, with actives kept by preference.
Potency means the concentration at half of the fitted maximal effect.

The test deals with 3-hydroxyacyl-CoA dehydrogenase type-2 (Homo sapiens) (UniProt Q99714). Kind of test: qHTS Assay for Inhibitors of HSD17B4, hydroxysteroid (17-beta) dehydrogenase 4.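 Further: the protocol describes HADH2 (HSD17B10) and not the HSD17B4 of the title; nearly all actives have a fitted effect of over 70% in size.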 Particulars: recombinant HSD17B10, NADH fluorescence kinetic; series mostly up to 57.1 µM. The essentials:
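His-tagged E. coli-expressed HADH2 at 20 nM in 100 mM Tris-HCl pH 9.0 with 0.01 % Tween-20, preincubated 15 min with compound at room temperature. Reaction with 1 mM NAD+ and 90 uM beta-hydroxybutyryl coenzyme A; NADH fluorescence (360/450 nm) read kinetically over 4 min, last minus first point.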
As for `O=C(CSc1nnc(-c2cccs2)n1-c1ccccc1)NCc1ccco1`, the Potency result was “inactive”.
For the molecule `CCCC(=O)Nc1cc(OCC)c(NC(=O)NC2CCCCC2)cc1OCC`, the Potency result was “inactive”.
As for `Cc1ccc(Cn2c(NC(=O)c3ccco3)nc3ccccc32)cc1`, the Potency was 15.8 µM (active).
For `CN1C(=O)c2ccccc2C(C(=O)NCCCN2CCCC2)C1c1c[nH]c2ccccc12` (centres undefined), the Potency entry was “inactive”.
Take `CC(=O)OCC(=O)[C@@]1(O)CC[C@@H]2[C@H]3CCC4=CC(=O)C=C[C@]4(C)[C@]3(F)[C@@H](O)C[C@@]21C`: the Potency result is “inactive”.
With `Cc1nc2ccc(NC(=O)N3CCC(c4ccccc4)C3)cc2nc1C` (centres undefined), the Potency was 25.1 µM (active).
On the same count and under the same terms, under `CC1CCCCN1CCCNC(=O)c1ccc(-n2c(=O)c(=O)[nH]c3ccccc32)cc1` (centres undefined) stands “inactive”; under `COc1ccc(NC(=O)c2ccc(OC)cc2)cc1`, “inactive”.
With `COC(=O)C(C)Sc1ccc2nnc(-c3cccc(F)c3)n2n1` (centres undefined), the Potency is 25.1 µM (active).
The same measure, in the same setting: under `CCCS(=O)(=O)N1CCN(C(=O)c2cccs2)CC1` stands “inactive”.
Turning to `C[C@]12C=CC(=O)C=C1CC[C@@H]1[C@@H]2C(=O)C[C@@]2(C)[C@H]1CC[C@]2(O)C(=O)CO`, the Potency was 15.8 µM (active).
On the same count and under the same terms, under `CC1OC2C(OC1C)N(S(C)(=O)=O)CCN2S(C)(=O)=O` (centres undefined) stands “inactive”; under `COc1cccc(NC(=O)C(C)Oc2ccccc2)c1` (centres undefined), “inactive”; under `CC1=C(C(=O)OCc2ccccc2)C(c2ccc(C(F)(F)F)cc2)NC(=O)N1CCCCCC(=O)O` (centres undefined), “inactive”.
On to `CC(=O)Nc1cc(C(=O)O)ccc1S(=O)(=O)c1ccc(Cl)cc1`, for which the Potency entry was “inactive”.
In the case of `CC1(C)CC(=O)C(C=NCCC2=CCCCC2)=C(O)C1`, the Potency is 31.6 µM (active).
For `O=C(O)CCCCC(=O)O`, the Potency entry is “inactive”.
For the molecule `O=C(O)c1ccc(NC(=O)C2CCCCC2)cc1`, the Potency entry was “inactive”.
Consider `COc1cc(C2C(C(=O)c3ccc(C)o3)=C(O)C(=O)N2Cc2cccnc2)ccc1O` (centres undefined), for which the Potency result was “inactive”.
Consider `CCCCn1c(SCC(=O)N2CCC(C(=O)OCC)CC2)nc2cc(S(N)(=O)=O)ccc21`, for which the Potency result is “inactive”.
For the molecule `COCCn1c(=O)c(CCc2ccccc2)nc2cnc(N3CCNCC3)nc21`, the Potency is 31.6 µM (active).
Take `Cc1nc2cnc(Nc3ccccc3)nc2n(Cc2ccc(F)cc2)c1=O`: the Potency entry was “inactive”.
Same read-out and setting: under `C#CCCCCCCCCCCCCCCCC(=O)O` stands 15.8 µM (active); under `CCC[C@@H]1C[C@@]1(CCC)[C@@H](NC(=O)c1ccccc1)c1ccc(C(=O)OC)cc1`, “inactive”.
With `O=c1c2[nH]c3ccc(Cl)cc3c2ncn1Cc1ccccn1`, the Potency result is “inactive”.
Same read-out and setting: under `CCCCN(CC)C(=O)CN(C)S(=O)(=O)c1cccc2nsnc12` stands “inactive”.
Consider `Cc1ccc(NC(=O)c2cc(-c3ccc(C)o3)nc3ccccc23)nc1`, for which the Potency is 31.6 µM (active).
Consider `CC1(C)OC(C(O)(c2ccccc2)c2ccccc2)C(C(O)(c2ccccc2)c2ccccc2)O1` (centres undefined), for which the activity change, negative = inhibition was 1.95% [at 11.4 µM] (inactive).
Take `COC(=O)c1ccc(C2NC(=O)NC(C)=C2C(=O)N(C)C)cc1` (centres undefined): the Potency entry is “inactive”.
The same measure, in the same setting: under `CC1OC(OCC2OC(Oc3c(-c4ccc(O)c(O)c4)oc4cc(O)cc(O)c4c3=O)C(O)C(O)C2O)[C@@H](O)C(O)C1O` (some centres undefined) stands “inactive”; under `CCN1CCCC1CNc1ncnc2c1[nH]c1ccc(F)cc12` (centres undefined), 31.6 µM (active).
For `O=C1c2cccnc2C(=O)N1Cc1cccs1`, the Potency entry is “inactive”.
Still for that read-out and setting: under `COc1ccc(C2CC(=O)C=C(NCC3CCCO3)C2)cc1` (centres undefined) stands “inactive”; under `Cc1csc(NC(=O)NC2(C(F)(F)F)Oc3ccccc3O2)n1`, 25.1 µM (active); under `COCCNC(=O)C(c1ccc(C)o1)N(Cc1ccccc1)C(=O)Cn1nnc2ccccc21` (centres undefined), “inactive”.
In the case of `COc1ccc(CCN=C2SCC(=O)N2C)cc1OC`, the Potency result is “inactive”.
Consider `COC(=O)c1ccc(C2C3=C(Nc4nnnn42)c2ccccc2OC3)cc1` (centres undefined), for which the Potency was 25.1 µM (active).
Turning to `COC(=O)c1ccc(NC(=O)CSc2nnc(Cc3cccn3C)n2-c2ccc(F)cc2)cc1`, the Potency entry is “inactive”.
Regarding `CC1(C)C(=O)C2(CCCCC2)C(=O)OC1c1cccs1` (centres undefined), the Potency result is “inactive”.
Take `CCNC(=S)NCC`: the Potency entry was “inactive”.
Regarding `O=C(CCCN1C(=O)C2C3C=CC(C3)C2C1=O)N1CCN(c2ccccc2)CC1` (centres undefined), the Potency result was “inactive”.
On to `COC1C[C@@H](O[C@@H]2C(C)C(=O)OC(C)C(C)C(O)C(C)C(=O)[C@@]3(CO3)CC(C)C(OC3OC(C)CC(N(C)C)C3O)C2C)OC(C)[C@@H]1O` (some centres undefined), for which the Potency entry is “inactive”.
As for `O=C1CC(c2ccccc2)C(=O)N1c1cccc(O)c1` (centres undefined), the Potency entry was “inactive”.
For the molecule `C=CCn1c(COc2ccccc2C)nnc1SCC(=O)O`, the Potency result is “inactive”.
On the same count and under the same terms, under `CCc1ccc(N2CC(C(=O)NC3=NCCS3)CC2=O)cc1` (centres undefined) stands “inactive”.
Still for that read-out and setting: under `CCOC(=O)c1c(NC(=O)CCC(=O)NCc2ccco2)sc2c1CCCC2` stands “inactive”; under `COc1ccc(NC(=O)c2cccc(NC(=O)c3ccco3)c2)c(OC)c1`, “inactive”.
Turning to `O=C(CSc1nnc(-c2ccco2)n1-c1ccccc1)NCCc1ccccc1`, the Potency entry was “inactive”.
`COc1ccccc1Cn1c(=S)[nH]c2cc(C(=O)N3CCN(C)CC3)ccc2c1=O`: the Potency entry is “inactive”.
On the same count and under the same terms, under `COc1ccc(-n2c(=O)c(C)nc3cnc(N4CCOCC4)nc32)cc1` stands “inactive”; under `C/C(Cl)=C\Cn1c(Nc2cccc(C)c2)nc2c1c(=O)n(C)c(=O)n2C`, “inactive”.
Consider `COc1ccccc1OCCOc1ccc(/C=N/n2cnnc2)cc1`, for which the Potency entry is “inactive”.
The same measure, in the same setting: under `CCOc1ccc(CNC(=O)C2CCC(=O)N2C2CCCC2)cc1OC` (centres undefined) stands “inactive”; under `Cc1cc(NC(=O)CSc2nnc(-c3ccc(Cl)s3)o2)no1`, 31.6 µM (active).
Still for that read-out and setting: under `CC(C)[C@H](CO)Nc1nc(Nc2cc(N)cc(Cl)c2)c2ncn(C(C)C)c2n1` stands “inactive”.
Take `CCOC(=O)c1nc(N)sc1C(=O)OCC`: the Potency entry was “inactive”.
Regarding `COc1ccc(CC(=O)c2ccc(O)cc2O)cc1OC`, the Potency entry was “inactive”.
On to `O=C(C1CCCO1)N(Cc1ccccc1)c1ccccc1` (centres undefined), for which the Potency entry is “inactive”.
The same measure, in the same setting: under `COc1ccc(N2C(=O)CCC(C(=O)Nc3ccccn3)C2c2ccc(OC)c(OC)c2)cc1` (centres undefined) stands “inactive”; under `Cc1cccc(CNc2ccnc(-c3cccnc3)n2)c1`, “inactive”.
With `COc1ccc(C(=O)N/N=C2/C(=O)c3c(C)cc(C)cc3CC2(C)C)cc1`, the activity change, negative = inhibition is 12.3% [at 11.4 µM] (inactive).
On to `Cc1nnc(SCC(=O)Nn2cnnc2)s1`, for which the Potency entry was “inactive”.
Take `N#Cc1nc(COc2ccc(Cl)cc2)oc1N1CCCC1`: the Potency result is “inactive”.
As to `O=C(O)c1ccc(-n2cccc2)cc1O`, the Potency is 31.6 µM (active).
`COc1ccc(NC(=O)Nc2cccc3cccnc23)cc1`: the Potency entry is “inactive”.
`CCOC(=O)c1c(NC(=O)c2cccs2)sc(C)c1C`: the Potency result is “inactive”.
For `O=C(Nc1cccc(F)c1)N1CC2(CCN(C(=O)c3cnccn3)CC2)C1`, the Potency entry was “inactive”.
Turning to `CCOc1ccccc1C(=O)NCc1ccco1`, the Potency is 25.1 µM (active).
As for `CCOC(=O)CSc1nc2c(c(=O)n(C)c(=O)n2C)n1Cc1ccccc1F`, the Potency entry is “inactive”.
Regarding `O=C(NCc1ccc2c(c1)OCO2)c1ccc2c(c1)C(=O)N(CC1CCCO1)C2=O` (centres undefined), the Potency result is “inactive”.
Still for that read-out and setting: under `Cc1cccc2cc(CN(Cc3nnnn3Cc3ccccc3)C3CCCC3)c(=O)[nH]c12` stands 31.6 µM (active); under `CCOc1ccc(C2C(C(=O)NC)=C(C)Nc3nc4ccccc4n32)cc1OC` (centres undefined), “inactive”.
On to `c1ccc(CCc2nc(-c3ccncc3)no2)cc1`, for which the Potency entry is “inactive”.
Still for that read-out and setting: under `Cc1cccc(OCc2nnc(SCc3nc4cc(C(F)(F)F)ccc4c(=O)[nH]3)o2)c1` stands 31.6 µM (active); under `CCC(C)NC(=O)C1CCC(=O)N1Cc1ccc(C)cc1` (centres undefined), “inactive”; under `CCC(C(=O)NC1CCCC1)N(C(=O)c1snc(C(N)=O)c1N)c1ccc2c(c1)OCCO2` (centres undefined), “inactive”.
Same read-out and setting: under `COCCCNC(=O)c1ccc(CNS(=O)(=O)c2ccc(NC(C)=O)cc2)cc1` stands “inactive”; under `CCn1c2c(c3ccc(OC)cc31)CCCC2=O`, 25.1 µM (active).
For the molecule `N#Cc1cccc(-c2nc3cnc(N4CCNCC4)nc3n(C3CC3)c2=O)c1`, the Potency is 3.98 µM (active).
In the case of `CCc1cc(=O)oc2cc(C)cc(OC(C)C(=O)O)c12` (centres undefined), the Potency was 31.6 µM (active).
Take `Cn1c(=O)n(C)c2cc(C(=O)Nc3ccc4c(c3)OCO4)ccc21`: the Potency result is “inactive”.
For `Cc1ccc(NC(=O)CS(=O)CC(=O)N(c2ccccc2)C(C)C(=O)NC2CCCC2)cc1` (centres undefined), the Potency entry was “inactive”.
As for `CCOC(=O)c1ccccc1NC(=O)CC1Nc2ccccc2NC1=O` (centres undefined), the Potency result is “inactive”.
On the same count and under the same terms, under `CCOc1ccccc1NC(=O)C1CCC(CNc2c(N3CCOCC3)c(=O)c2=O)CC1` (centres undefined) stands “inactive”.
On to `O=C(Nc1cccc(C(=O)N2CCCC2)c1)c1ccccc1`, for which the Potency result is “inactive”.
In the case of `Cc1cc(NC(=O)CSCc2nc(-c3cccc(Cl)c3)oc2C)no1`, the Potency entry is “inactive”.
In the case of `CCCC(NS(=O)(=O)c1ccc(OC)cc1)C(=O)O` (centres undefined), the Potency entry is “inactive”.
In the case of `CC(C)OC(=O)C(C#N)c1nc2ccccc2nc1N1CCN(Cc2ccccc2)CC1` (centres undefined), the Potency result is “inactive”.
With `CCOC(=O)c1cnc(SCC(=O)NCc2ccco2)nc1N`, the Potency result is “inactive”.
Still for that read-out and setting: under `Clc1ccc(CSc2nnc([C@@H]3CCCN3)o2)cc1` stands “inactive”.
As for `COCCCNC(=O)c1c(F)c(F)c(F)c(F)c1F`, the Potency entry was “inactive”.
`Cc1cccc(N2CCN(S(=O)(=O)c3ccc4c(c3)c(=O)n(C)c(=O)n4C)CC2C)c1` (centres undefined): the Potency result was “inactive”.
In the case of `O=C(Oc1cc(OC(=O)c2ccccc2)c2c(c1)OC(c1ccc(OC(=O)c3ccccc3)c(OC(=O)c3ccccc3)c1)[C@@H](OC(=O)c1ccccc1)C2)c1ccccc1` (some centres undefined), the Potency result was “inactive”.
Still for that read-out and setting: under `O=C(O)C1=CCCN(CCON=C(c2ccccc2)c2ccccc2)C1` stands “inactive”; under `C=CC(=O)OCCOCCOCCOCCOC(=O)C=C`, “inactive”.
On the same count and under the same terms, under `COc1ccc(-c2nc3cnc(Oc4ccccc4)nc3n(Cc3cccs3)c2=O)cc1` stands 12.6 µM (active).
`COc1ccc2[nH]c3c(=O)n(Cc4ccco4)cnc3c2c1`: the Potency is 3.16 µM (active).
For the molecule `BrC1C(Br)C(Br)C(Br)C(Br)C1Br` (centres undefined), the Potency result is “inactive”.
Still for that read-out and setting: under `COc1ccc(CCNC(=O)C2CCN(c3nn4c(=O)cc(C)nc4s3)CC2)cc1OC` stands “inactive”.
With `COc1ccc(CC(=O)Nc2ccc(-c3nnc(-c4ccc(C)cc4)o3)cc2)cc1`, the Potency is 2.51 µM (active).
As to `COc1ccc2[nH]c3cc4c(=O)c5cc(OC)ccc5[nH]c4cc3c(=O)c2c1`, the activity change, negative = inhibition is 3.71% [at 11.4 µM] (inactive).
`COc1cc(OC)c(NC(=O)c2ccc(Br)o2)cc1Cl`: the Potency entry is “inactive”.
Consider `Cn1c(SCC(=O)N2CCOCC2)nnc1-c1ccc(NC(=O)c2ccccc2F)cc1`, for which the Potency result is “inactive”.
Take `COc1cccc(C(=O)c2cc3ccc(O)cc3oc2=O)c1`: the Potency entry is “inactive”.
